# Values without a mark were called inactive. For some assays here: Entries with a potency or affinity are not part of this list. Activity calls are given as the source filed them. Unless noted, how the calls were made is not given here.
# What was measured:
# [1] = antimalarial activity against Dd2 strain (AID 2302;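 active means growth inhibition above 50% at the single 2 µM test dose, taken to imply half-maximal potency below 2 µM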;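 further: 0% = DMSO untreated growth and 100% = chloroquine plus artemisinin killed control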); conditions: P. falciparum Dd2 in RBCs, LDH growth readout, 72 h; at 2 µM; active compounds read high
# [2] = HepG2 cytotoxicity, primary screen, cytotoxicity control for P. falciparum antimalarial project, cell-based, ATP luminescence (AID 2303;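 active means inhibition above 50%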;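 further: 0% = DMSO wells and 100% = digitonin-killed cells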); conditions: HepG2 viability, 24-48 h, at 10 µM, active compounds read high
# [3] = molecular target: L-lactate dehydrogenase (Plasmodium falciparum (isolate CDC / Honduras)) (UniProt Q27743); experiment: PfLDH activity inhibition – cell lysate, 3D7 strain, counter-screen for P. falciparum growth inhibition project (AID 2304);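 further: 0% = vehicle and 100% = reference inhibitor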; conditions: P. falciparum 3D7 crude extract, LDH APAD/NBT absorbance; at 2 µM; active compounds read high
# Chain of L-lactate dehydrogenase (Plasmodium falciparum (isolate CDC / Honduras)) (Q27743 whole entry, looked up): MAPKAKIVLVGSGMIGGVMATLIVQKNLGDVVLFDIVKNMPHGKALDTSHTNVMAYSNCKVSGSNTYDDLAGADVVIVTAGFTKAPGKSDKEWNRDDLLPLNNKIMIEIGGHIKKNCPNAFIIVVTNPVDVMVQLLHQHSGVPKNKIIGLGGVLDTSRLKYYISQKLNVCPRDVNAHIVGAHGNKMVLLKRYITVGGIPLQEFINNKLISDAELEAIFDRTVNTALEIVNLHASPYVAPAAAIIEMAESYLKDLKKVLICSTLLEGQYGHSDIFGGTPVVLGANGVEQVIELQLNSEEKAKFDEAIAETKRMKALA
# [4] = inhibition of 3D7 malaria parasite growth – strain 3D7 (AID 2306);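 further: 0% = DMSO wells and 100% = chloroquine plus artemisinin control wells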; conditions: P. falciparum 3D7 erythrocytic growth, LDH absorbance, 72 h; at 2 µM; active compounds read high
# [5] = molecular target: Calcium-dependent protein kinase 1 (Plasmodium falciparum (isolate 3D7)) (UniProt P62344); experiment: PfCDPK1 kinase inhibitors, biochemical, TCAMS library (AID 1159585; cut-off not given, nearly all actives have IC50 up to about 0.98 µM;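 further: inhibitors leave more ATP so luminescence rises with inhibition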); conditions: recombinant PfCDPK1, Kinase-Glo ATP depletion luminescence
# Chain of Calcium-dependent protein kinase 1 (Plasmodium falciparum (isolate 3D7)) (P62344 whole entry, looked up): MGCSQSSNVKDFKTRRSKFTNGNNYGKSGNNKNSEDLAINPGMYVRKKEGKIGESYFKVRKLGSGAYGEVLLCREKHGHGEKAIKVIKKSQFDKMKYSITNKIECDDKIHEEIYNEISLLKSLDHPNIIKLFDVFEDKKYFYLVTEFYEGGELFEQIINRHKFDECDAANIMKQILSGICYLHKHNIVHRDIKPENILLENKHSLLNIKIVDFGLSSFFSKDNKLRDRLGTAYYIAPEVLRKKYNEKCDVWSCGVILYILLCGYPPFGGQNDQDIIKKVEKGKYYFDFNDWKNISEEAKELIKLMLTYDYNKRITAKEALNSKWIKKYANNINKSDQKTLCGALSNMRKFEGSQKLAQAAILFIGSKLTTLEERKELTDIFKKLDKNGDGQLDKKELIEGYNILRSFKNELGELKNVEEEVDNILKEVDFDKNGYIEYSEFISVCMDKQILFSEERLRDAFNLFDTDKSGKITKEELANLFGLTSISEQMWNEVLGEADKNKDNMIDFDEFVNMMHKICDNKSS
# [6] = molecular target: Plasmodium falciparum protein kinase 6 (PK6, PF3D7_1337100) (UniProt Q8IDW1); experiment: PfPK6 kinase inhibitors, biochemical, TCAMS library (AID 1159586); conditions: recombinant PfPK6, Kinase-Glo ATP depletion luminescence
# Chain of Plasmodium falciparum protein kinase 6 (PK6, PF3D7_1337100) (Q8IDW1 1-305): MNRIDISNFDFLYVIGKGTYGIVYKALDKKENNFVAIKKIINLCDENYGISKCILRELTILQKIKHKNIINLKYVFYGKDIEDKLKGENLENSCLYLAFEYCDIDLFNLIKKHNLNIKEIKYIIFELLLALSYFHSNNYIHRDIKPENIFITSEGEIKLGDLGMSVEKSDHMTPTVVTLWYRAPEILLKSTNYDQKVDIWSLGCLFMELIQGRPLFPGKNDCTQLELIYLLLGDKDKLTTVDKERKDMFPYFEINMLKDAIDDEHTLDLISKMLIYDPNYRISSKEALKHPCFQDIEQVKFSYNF
# [7] = molecular target: Protein kinase 7 (PK7), Plasmodium falciparum 3D7 (PF3D7_0213400) (UniProt Q7YTF7); experiment: inhibition of Plasmodium PK7 catalytic activity – biochemical, TCAMS antimalarial set, Kinase-Glo luminescence (AID 1159587); conditions: recombinant PfPK7, Kinase-Glo ATP depletion luminescence
# Chain of Protein kinase 7 (PK7), Plasmodium falciparum 3D7 (PF3D7_0213400) (Q7YTF7 1-343): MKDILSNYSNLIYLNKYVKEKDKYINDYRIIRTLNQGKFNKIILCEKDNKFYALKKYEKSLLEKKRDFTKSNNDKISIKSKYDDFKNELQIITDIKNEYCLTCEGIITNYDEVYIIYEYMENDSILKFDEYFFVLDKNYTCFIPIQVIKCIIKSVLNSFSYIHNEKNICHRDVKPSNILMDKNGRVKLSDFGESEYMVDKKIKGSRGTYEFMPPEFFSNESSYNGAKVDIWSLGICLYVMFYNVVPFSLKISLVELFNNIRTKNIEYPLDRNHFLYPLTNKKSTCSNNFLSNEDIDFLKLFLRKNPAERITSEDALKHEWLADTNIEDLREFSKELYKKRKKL
# [8] = molecular target: Calcium-dependent protein kinase 4 (Plasmodium falciparum (isolate 3D7)) (UniProt Q8IBS5); experiment: PfCDPK4 kinase inhibitors, biochemical, TCAMS library (AID 1159588; cut-off not given, nearly all actives have IC50 up to about 0.91 µM); conditions: recombinant PfCDPK4, Kinase-Glo ATP depletion luminescence
# Chain of Calcium-dependent protein kinase 4 (Plasmodium falciparum (isolate 3D7)) (Q8IBS5 whole entry, looked up): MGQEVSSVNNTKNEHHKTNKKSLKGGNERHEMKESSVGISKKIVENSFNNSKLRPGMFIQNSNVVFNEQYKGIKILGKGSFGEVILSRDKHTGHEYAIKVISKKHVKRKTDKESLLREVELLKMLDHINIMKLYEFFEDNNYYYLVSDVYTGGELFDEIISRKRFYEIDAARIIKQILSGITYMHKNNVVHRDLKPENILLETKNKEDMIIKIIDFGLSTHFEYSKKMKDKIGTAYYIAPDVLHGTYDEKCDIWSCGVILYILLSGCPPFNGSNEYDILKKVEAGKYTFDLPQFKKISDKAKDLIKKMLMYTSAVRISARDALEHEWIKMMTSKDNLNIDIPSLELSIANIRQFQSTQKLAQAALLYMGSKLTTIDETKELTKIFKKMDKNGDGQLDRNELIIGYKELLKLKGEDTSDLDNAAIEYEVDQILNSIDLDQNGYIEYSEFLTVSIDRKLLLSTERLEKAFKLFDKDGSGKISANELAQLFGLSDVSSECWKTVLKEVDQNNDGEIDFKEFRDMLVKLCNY
SMILES,growth inhibition [1],inhibition [2],inhibition [3],growth inhibition [4],outcome [5],outcome [6],outcome [7],outcome [8]
NC(=O)Nc1ccc2c(Nc3ccc(OCc4ccccc4)cc3)ncnc2c1,20%,-1%,3%,84% (active),inactive,inactive,inactive,inactive
CN(C)Cc1ccc2cc(NC(=O)c3ccc(-c4ccc(Cl)cc4)cc3)ccc2c1,22%,21%,-3%,92% (active),inactive,inactive,inactive,inactive
COc1ccc2c(NN=Cc3ccccc3Cl)cc(C)nc2c1,99% (active),5%,2%,101% (active),inactive,inactive,inactive,inactive
COc1cc2nc(N(C)Cc3cccc(I)c3)nc(N)c2cc1OC,88% (active),7%,1%,101% (active),inactive,inactive,inactive,inactive
CN=C(N)c1ccc(NC(=O)c2ccc(C(=O)Nc3ccc(C(N)=NC)cc3)cc2)cc1,91% (active),6%,0%,96% (active),inactive,inactive,inactive,inactive
CC1CCN(CC[C@H]2CCCN2S(=O)(=O)c2cccc(NC(=O)c3cc4ccccc4s3)c2)CC1,41%,28%,2%,97% (active),inactive,inactive,inactive,inactive
O=C(/C=C/c1ccc(C(F)(F)F)cc1)NCCCCCN1CCCN(C(=O)Nc2ccc(Cl)c(Cl)c2)CC1,17%,89% (active),0%,100% (active),inactive,inactive,inactive,inactive
CC1(C)N=C(N)N=C(N)N1OCc1cc(Cl)c(Cl)cc1CON1C(N)=NC(N)=NC1(C)C,100% (active),36%,4%,98% (active),inactive,inactive,inactive,inactive
CN1CCC(NCc2cccc(-c3ccc(S(=O)(=O)NCc4ccccc4)c(F)c3)c2)CC1,99% (active),94% (active),-8%,99% (active),inactive,inactive,inactive,inactive
Cc1cccnc1CNc1nccc2c(C)c(C)[nH]c12,28%,27%,0%,100% (active),inactive,inactive,inactive,inactive
CCCCc1cc(NCC)nc(Nc2ccc(F)cc2)n1,56% (active),33%,-1%,98% (active),inactive,inactive,inactive,inactive
Cc1ccc(C(=O)Nc2cc(C(F)(F)F)cc(C(F)(F)F)c2)cc1[N+](=O)[O-],61% (active),17%,1%,101% (active),inactive,inactive,inactive,inactive
O=C(Nc1cc(C(F)(F)F)ccc1Cl)c1ccc(Cn2cc(Br)cn2)cc1,67% (active),24%,-5%,91% (active),inactive,inactive,inactive,inactive
Cc1cccc(C(=O)Nc2ccnc(N3CCC(N(C)Cc4cccc(C#N)c4)CC3)c2)c1,52% (active),5%,-2%,101% (active),inactive,inactive,inactive,inactive
Oc1cccc2c1CC(NCc1ccccc1)CC2 (stereo not given),24%,4%,6%,90% (active),inactive,inactive,inactive,inactive
O=C(/C=C/c1cccc(C(F)(F)F)c1)NCCCCCN1CCC(c2c[nH]c3ccccc23)CC1,14%,70% (active),0%,90% (active),inactive,inactive,inactive,inactive
CN(C)C(C)(C)CN(Cc1ccc(-c2ccc(C(F)(F)F)cc2)cc1)C(=O)Cn1c(CCc2cccc(F)c2F)nc(=O)c2ccccc21,67% (active),64% (active),-3%,95% (active),inactive,inactive,inactive,inactive
COc1cc(F)c2ncc(Cl)c(C(O)CN3CCC(NC(=O)c4ccc5c(n4)NC(=O)CO5)CC3)c2c1 (stereo not given),100% (active),22%,-1%,102% (active),inactive,inactive,inactive,inactive
O=C(/C=C/c1ccc(Cl)c(Cl)c1)N1CCN(C(=O)Nc2cccc(C(F)(F)F)c2)CC1,100% (active),53% (active),4%,99% (active),inactive,inactive,inactive,inactive
COc1ccc2nccc([C@@H](O)CN3CCC(NC(=O)C(c4cc5ccccc5o4)N4CCN(C(c5ccccc5)c5ccccc5)CC4)CC3)c2c1 (stereo not given in full),100% (active),18%,-4%,100% (active),inactive,inactive,inactive,inactive

SMILES,growth inhibition [1],inhibition [2],inhibition [3],growth inhibition [4],outcome [5],outcome [6],outcome [7],outcome [8]
COc1ccccc1C1CCN(C2CCC(NC(=O)/C=C/c3cc(F)c(F)cc3F)CC2)CC1 (stereo not given),0%,39%,-5%,85% (active),inactive,inactive,inactive,inactive
O=C(NCCCCN1CCC(c2ccc3ccccc3c2O)CC1)c1ccc(NC(=O)c2ccc(Cl)cc2)cc1,89% (active),34%,3%,101% (active),inactive,inactive,inactive,inactive
CN1CCN(c2ccnc3ccc(NC(=O)Cc4ccc(Br)c5ccccc45)cc23)CC1,99% (active),8%,-3%,96% (active),inactive,inactive,inactive,inactive
CC(Nc1ccc2c(c1)OCCO2)C(=O)Nc1cc(C(F)(F)F)ccc1N1CCOCC1 (stereo not given),70% (active),-6%,1%,98% (active),inactive,inactive,inactive,inactive
c1csc(-c2nc(N3CCCC3)ncc2-c2ccsc2)n1,75% (active),1%,3%,89% (active),inactive,inactive,inactive,inactive
C[C@H](N[C@H]1CCCc2c1[nH]c1ccc(Br)cc21)c1ccccc1,95% (active),58% (active),4%,96% (active),inactive,inactive,inactive,inactive
O=C(c1ccc(-c2ccc(Cl)cc2)o1)N1CCc2cc3nccc(N4CCN5CCC[C@H]5C4)c3cc21,86% (active),1%,-3%,101% (active),inactive,inactive,inactive,inactive
CCN1CCN(c2ccc(NC(=O)c3cc4c(C)nn(-c5ccccc5)c4s3)cc2C)CC1,81% (active),32%,5%,101% (active),inactive,inactive,inactive,inactive
O=c1cc(NCCC(CNCc2ccc(Br)o2)NCc2cc(Br)cc(Br)c2)[nH]c2ccccc12 (stereo not given),90% (active),2%,6%,98% (active),inactive,inactive,inactive,inactive
COC(=O)C(NC(=O)c1ccc(-c2ccc(-c3nc4ccccc4[nH]3)s2)cc1)c1ccc(O)cc1 (stereo not given),49%,99% (active),3%,83% (active),inactive,inactive,inactive,inactive
CC(CN1CCN(CC(c2ccc(F)cc2)N2CCN(C)CC2)CC1)C(=O)c1ccc(O)cc1 (stereo not given),10%,-2%,-5%,97% (active),inactive,inactive,inactive,inactive
CCCc1cc2c3c(N)nc(N)nc3ccc2n1C(CC)CC,73% (active),70% (active),-1%,102% (active),inactive,inactive,inactive,inactive
COc1ccc(CCNC(=O)c2ccc(-n3cc(NC(=O)c4cccnc4)cn3)cc2)cc1OC,89% (active),17%,3%,90% (active),inactive,inactive,inactive,inactive
COc1cc(Cc2cnc(N)nc2N)ccc1OCC(=O)Nc1ccc(C)cc1,18%,10%,-2%,95% (active),inactive,inactive,inactive,inactive
COc1ccccc1CC1CCCN(C2CCC(NC(=O)c3cc4ccccc4[nH]3)CC2)C1 (stereo not given),21%,23%,-2%,98% (active),inactive,inactive,inactive,inactive
COc1ccc(CNCCCCCNCc2ccc(Cl)c(Cl)c2)cc1Cl,43%,42%,0%,98% (active),inactive,inactive,inactive,inactive
O=C(Nc1ccc2c(c1)CCC2)c1cccc(CN2CCCN(Cc3cccc(O)c3)CC2)c1,20%,10%,0%,91% (active),inactive,inactive,inactive,inactive
CC(=O)c1ccc(Nc2c(C(N)=O)cnc3cc(-c4c(C)noc4C)ccc23)cc1,44%,-3%,3%,99% (active),inactive,inactive,inactive,inactive
Cc1c(F)cc(C(=O)NC2CC2)cc1-c1ccc2c(c1)c(C)nn2S(=O)(=O)c1cccs1,92% (active),34%,-3%,91% (active),inactive,inactive,inactive,inactive
CCc1cccc(NC(=O)c2ccc(CN3CCCN(CC4CCCCC4)CC3)cc2)c1,36%,44%,0%,84% (active),inactive,inactive,inactive,inactive

# Reference: PubChem BioAssay
